The list is not random: actives were taken first. Their share in the collection is about 10%.
G9a block: inhibitors of human histone lysine methyltransferase G9a. Q96KQ7. G9a H3K9 monomethylation, AlphaScreen, 2 h. Potency, µM (top dose mostly 102 µM), without a hit: at the highest dose activity, negative = inhibition, most hits filed as inhibitors. 8.8% of 350,000 active; further: on the % scale 0 is the no-effect control and ±100 the full control effect; nearly all actives have a fitted effect of over 75% in size
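Readings reflect AlphaScreen signal from monomethyl-H3K9 antibody detection. HMT at 20 nM; substrate b-H3K9 500 nM; cofactor SAM 20 uM; 2 h RT reaction; compounds tested as titrations in qHTS with 15 min preincubation.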
JMJD2A Tudor inh: inhibitors of human JMJD2A Tudor domain; Potency, µM (series often up to 114 µM), for the others: at the highest dose activity change, negative = inhibition, actives largely listed as inhibitors; 4.4% of 390,000 active; O75164; AID 504339; AlphaScreen JMJD2A-Tudor / H3K4me3 peptide binding; further: on the % scale 0 is the no-effect control and ±100 the full control effect; nearly all actives have a fitted effect of over 50% in size
BAZ2B block: blocks human BAZ2B. Q9UIF8. AlphaScreen BAZ2B-H3K14Ac peptide displacement. Potency, µM (series often up to 114 µM), for the others: at the highest dose activity change, negative = inhibition, hits mostly inhibitors. 4.4% of 360,000 active; further: on the % scale 0 is the no-effect control and ±100 the full control effect; nearly all actives have a fitted effect of over 60% in size
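Inhibition is scored as reduced AlphaScreen emission. The BAZ2B/b-H3(5-23)K14Ac complex (50 nM each) in PBS pH 7.4, 0.01% Tween-20 meets compound (up to 110 uM) for 30 min at RT before bead addition.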
HP1b binding inh: inhibitors of HP1-beta chromodomain binding to methylated histone tails; 0.56% of 390,000 active; AlphaScreen HP1-beta / biotin-H3K9me3 peptide binding; AID 540317; Potency, µM (highest dose often 114 µM), inactives show top-dose activity change, negative = inhibition, most hits filed as inhibitors; further: nearly all actives have a fitted effect of over 70% in size
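HP1-beta protein (50 nM final) preincubated 30 min at room temperature with biotinylated H3(1-18)K9me3 peptide (50 nM) in PBS pH 7.4, 0.01% Tween-20, then compound added for 30 min. AlphaScreen streptavidin donor/nickel chelate acceptor beads (10 ug/mL final), 30 min dark, luminescence read.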
GLS inh: blocks human kidney-isoform glutaminase activity | O94925 | GLS enzymatic activity, qHTS titration | Potency, µM (doses to about 45.5 µM), without a hit: at the top dose activity change, negative = inhibition, usual class: inhibitors | 0.21% of 410,000 active; further: on the % scale 0 is the no-effect control and ±100 the full control effect
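Read-out is an Amplex red fluorescence increase coupled through glutamate oxidase and HRP, measured before and after 30 min room-temperature incubation. hKGA is in 45 mM KH2PO4 (pH 8.2) with 0.02% Tween-20; glutamine added as 1mM solution.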
The depositor's hits bear a star; ? = inconclusive; · = no result given; ! = repeats disagree; [ ] = another dose, or the depositor's remark. The call rests on the fitted dose curve; in most records, active means well fitted curve in the direction sought with a large enough effect; inconclusive means small, poorly fitted or top-dose-only effect, or another doubt; inactive means no such curve, though single readings can be large; an effect the other way counts as inactive or inconclusive. Potency means the concentration at half of the fitted maximal effect.

SMILES	G9a block	JMJD2A Tudor inh	BAZ2B block	HP1b binding inh	GLS inh
Cc1cc2nccc(-c3ccco3)n2n1	48.1%	17.4%	17.4%	92.9%	7.3%
Cc1cc(F)ccc1NCC(=O)Nc1ccccc1Br	50.1µM*	-18.2%	5.9%	4.2%	4.8%
O=C(O)c1ccc(Cl)c(NC(=S)NC(=O)c2cccc(COc3ccccc3)c2)c1	-0.5%	?	50.1µM*	?	-29.4%
CC(=O)c1ccc(S(=O)(=O)N2CCN(C(=O)c3ccc(COc4ccccc4)o3)CC2)cc1	50.1µM*	-27.6%	-3.0%	5.6%	2.2%
NC(N)=[N+]1CCc2ccccc2C1	3.16µM*	·	·	·	·
O=C1CN(S(=O)(=O)c2cccc(C(=O)O)c2)c2ccccc2N1	50.1µM*	-6.9%	4.8%	6.7%	4.5%
CCOC(=O)C1=C(CN2CCC(C)CC2)NC(=O)NC1c1ccc(OC(C)C)cc1 (stereo not given)	-32.8%[59 µM]	-30.0%	·	9.1%	0.8%
CCN(CC)CCn1c(NCc2cccc(OC)c2)nc2ccccc21	50.1µM*	-23.7%	-21.6%	16.3%	48.1%
O=C(COc1ccc(S(=O)(=O)N2CCOCC2)cc1)Nc1ccc2c(c1)OCCO2	6.9%[12.7 µM]	-12.6%	-8.1%	-2.0%	?
Cc1ccc2cc(C3CC(c4ccco4)=NN3S(C)(=O)=O)c(Cl)nc2c1 (stereo not given)	·	-28.1%	?	-14.0%	7.9%
Cc1cc(=O)oc2cc(OCC(=O)Nc3c(C)n(C)n(-c4ccccc4)c3=O)c(Cl)cc12	-6.6%	-2.8%	79.4µM*	24.5%	-1.0%
CC(C)(C)c1ccc(Oc2ccc(NC(=O)c3ccccc3C(=O)O)cn2)cc1	56.2µM*	-17.6%	-22.0%	76.9%	-2.1%
Cc1ccc(NC(=S)N=Nc2c(O)n(C)c3ccc(S(=O)(=O)N4CCOCC4)cc23)cc1C	-21.3%	-15.2%	-33.8%	2.0%	2.7%
N=c1n(CC(=O)c2ccc([N+](=O)[O-])cc2)c2ccccc2n1Cc1ccccc1	44.7µM*	-19.5%	?	5.8%	-0.2%
O=C(CN1CCCC1)Nc1cc(F)ccc1F	3.2%	-13.2%	1.5%	30.3%	0.0%
COc1ccc(C2(c3ccc(OC)cc3)NC(=O)N(CC(=O)Nc3ccccc3C(F)(F)F)C2=O)cc1	79.4µM*	-27.1%	-4.2%	2.9%	3.4%
CC(C)(C)C1CCc2c(sc(NC(=O)c3cc(C4CC4)on3)c2C#N)C1 (stereo not given)	79.4µM*	-22.4%	-2.9%	11.3%	7.3%
CC(C)OC(=O)c1cc(NC(=O)C2C3C=CC(O3)C2C(=O)O)cc(C(=O)OC(C)C)c1 (stereo not given)	50.1µM*	?	?	73.3%	7.0%
Cc1ccc(C(NC(=O)C(C)C)c2cc([N+](=O)[O-])c3cccnc3c2O)cc1 (stereo not given)	?	25.1µM*	7.94µM*	-8.4%	-4.5%
O=C1C([N+](=O)[O-])=C(O)c2cccc3cccc1c23	1.26µM*	·	44.7µM*	·	·
COc1ccccc1-c1noc(CCC(=O)NC2CCCC2)n1	·	-0.8%	-2.4%	46.7%	-7.6%
Cc1ccc(NC(=O)CSCC#N)cc1	50.1µM*	4.6%	4.3%	22.6%	0.5%
CCS(=O)(=O)N1CCN(C2CCC(c3ccccc3)CC2)CC1 (stereo not given)	10µM*	·	50.1µM*	·	·
Cc1ccc(C)c(S(=O)(=O)NCc2ccc(C(=O)N3CC(C)OC(C)C3)cc2)c1 (stereo not given)	4.9%[59 µM]	?	3.1%	-14.8%	1.3%
CCC(=O)N1CCN(c2ccc(NC(=O)COc3ccc(C)cc3C)cc2)CC1	?	-35.2%	?	-19.1%	26.0%
SMILES	G9a block	JMJD2A Tudor inh	BAZ2B block	HP1b binding inh	GLS inh
CN(C(=O)CCc1ccccc1F)C1CCCN(Cc2ccccc2F)C1 (stereo not given)	-7.3%[0.501 µM]	10µM*	1.9%	-3.6%	?
Cc1cc(NC(=O)CN2C(=O)NC(c3ccccc3)(c3ccc(C)c(C)c3)C2=O)no1 (stereo not given)	17.8µM*	?	-0.1%	8.7%	5.2%
CCOC(=O)N1CCN(C(c2cc3ccccc3o2)c2nnnn2C(C)(C)C)CC1 (stereo not given)	·	·	·	·	-3.6%
CC1CCCCN1c1nnc(N)s1 (stereo not given)	-2.6%[59 µM]	-2.9%	-27.8%	9.8%	7.4%
Cc1[nH]c(=S)[nH]c(=O)c1Cc1c(O)ccc2ccccc12	·	-18.1%	·	20.6%	6.6%
C=CCn1c(N)c(C(=O)N2CCN(C)CC2)sc1=S	-26.2%[59 µM]	-7.6%	1.5%	-8.0%	-1.3%
COc1ccc([N+](=O)[O-])cc1NC(=S)NC(NC(=O)Cc1ccc(OC)c(OC)c1)C(Cl)(Cl)Cl (stereo not given)	-8.4%	-21.5%	2.7%	-10.0%	1.4%
CSC1=NC(C)(C)C=C(/C=C/c2ccc(Cl)cc2)N1	28.2µM*	?	?	?	3.2%
COc1cccc(Nc2nc(-c3sc(NC(=O)CC(C)C)nc3C)cs2)c1	?	?	?	-4.2%	3.0%
COc1cccc(CCNS(=O)(=O)CCNC(=O)c2cccc(OC)c2)c1	-32.5%	-9.5%	9.1%	33.9%	-3.8%
O=C(CCN1C(=O)/C(=C/c2ccc(F)cc2)SC1=S)NCCCn1ccnc1	50.1µM*	-14.0%	?	35.2%	-2.8%
CCOc1cc(/C=N/Nc2cccc(C(=O)O)c2)ccc1OC(=O)c1ccccc1	10µM*	?	?	?	24.0%
Cn1c(COc2ccccc2)nnc1SCC(=O)Nc1ccc(N2CCOCC2)c(Cl)c1	6.4%[12.7 µM]	-18.6%	-4.4%	27.2%	0.1%
CN(C)CCc1cc2c(c3c1ccc1ccccc13)OCO2	39.8µM*	-54.2%	?	?	9.4%
CSc1ccccc1NC(=O)c1ccc(N2CC3CC(C2)c2cccc(=O)n2C3)c(NC(=O)c2cccnc2)c1 (stereo not given)	70.8µM*	-5.7%	-19.2%	27.9%	0.8%
Cc1sc2nc[nH]c(=S)c2c1-c1ccccc1	-32.3%	?	-26.8%	-15.3%	?
Clc1ccccc1Cn1c(/C=C/c2ccco2)nc2ccccc21	10µM*	?	?	?	-2.1%
O=C(NCc1ccccc1)C(=O)Nc1nccs1	12.6µM*	?	-15.5%	32.0%	-1.9%
Cn1c(N)c(C(=O)CSc2nnc(C3CC3)n2N)c(=O)n(C)c1=O	-6.0%[12.7 µM]	10.1%	-5.9%	32.2%	-2.0%
O=C(Nc1ccc(F)cc1)C1C(c2ccccc2)C1(Cl)Cl (stereo not given)	44.2%	6.2%	6.5%	56.6%	3.7%
O=C(CSc1ccsc1[N+](=O)[O-])Nc1cc(F)ccc1F	35.5µM*	44.7µM*	20µM*	?	?
O=C(O)c1ccc(N/N=C/c2ccc(OC(=O)c3ccccc3Cl)cc2)cc1	1.8%[59 µM]	?	89.1µM*	?	?
Cc1cccc(NC(=O)c2ccc(S(=O)(=O)N3CCCCC3)cc2)c1	-3.6%[12.7 µM]	-15.2%	-2.6%	24.4%	0.8%
O=C(COc1ccc(Cl)cc1)NCC(=O)N1CCC2(CC1)NCCc1[nH]cnc12	-4.3%	-17.6%	-14.4%	55.1%	1.1%

Assay outcomes (PubChem)
